Assay results from paper PMC5515408, “Sequence-specific DNA binding by MYC/MAX to low-affinity non-E-box motifs”.
Whole data set: some 5,000 sequences, median “log2 normalized fluorescence” near 0.089, cut for the highest 2% near 0.81. This excerpt belongs to a sample that is enriched for the highest values.

molecular target: MYC (p64);MAX (p21), in MYC:MAX (human;human, UniProt P01106-1;P61244-2 1-439;1-151, |); assay: protein-binding microarray (anti-MAX antibody); PBM: 15 mM Tris-HCl pH 7.5, 100 mM KCl, 0.075% NP40, 7.5 mM beta-mercaptoethanol, 375 ng/ul BSA, 8 ng/ul poly(dA-dT):(dA-dT), 550 ng complex, 60 min, room tempe; high values mean tight binding; conditions: protein: recombinant;recombinant; tags: 6xHis;6xHis; copies: 1;1; label: 3' end of printed strand (linker) attached to glass slide; dsDNA, one strand shown
Sequence (P01106 16-454, chain 1 of 2): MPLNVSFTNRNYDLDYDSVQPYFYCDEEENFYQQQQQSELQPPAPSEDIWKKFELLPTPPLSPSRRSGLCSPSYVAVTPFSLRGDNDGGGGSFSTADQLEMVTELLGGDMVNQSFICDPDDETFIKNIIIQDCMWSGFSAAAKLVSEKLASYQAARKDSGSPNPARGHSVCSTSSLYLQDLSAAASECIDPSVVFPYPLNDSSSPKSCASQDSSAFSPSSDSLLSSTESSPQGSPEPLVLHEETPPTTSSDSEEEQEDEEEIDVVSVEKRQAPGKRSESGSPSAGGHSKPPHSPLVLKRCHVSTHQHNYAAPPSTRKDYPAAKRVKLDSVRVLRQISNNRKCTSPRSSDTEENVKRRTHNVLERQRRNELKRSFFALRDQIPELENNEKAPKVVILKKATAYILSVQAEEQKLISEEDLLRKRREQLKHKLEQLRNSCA
Sequence (P61244 other isoform, or with tags, fused parts or gaps |, chain 2 of 2): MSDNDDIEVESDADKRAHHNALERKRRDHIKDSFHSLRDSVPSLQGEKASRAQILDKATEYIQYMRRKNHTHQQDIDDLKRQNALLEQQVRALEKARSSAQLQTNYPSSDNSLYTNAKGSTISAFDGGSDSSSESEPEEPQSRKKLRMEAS
Procedure, shortened: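 For each of ~5000 unique double-stranded 12-nt sequences, spotted in triplicate on a custom Agilent glass array, binding of His-tagged human MYC:MAX or MAX:MAX dimers is reported as log2 normalized fluorescence. The dimers (550 ng, E. coli-expressed) were incubated for 60 min at room temperature in Tris-KCl buffer, pH 7.5, with NP40, BSA and poly(dA-dT) competitor. Detection used anti-MAX and secondary antibodies with a 543 nm scan.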

Which binding signal does the source give for “CCGGCCGCCACGTGGTATTAATAGCTAAGATTACTATATCGACG” here?
The binding signal was 0.88 log2 normalized fluorescence.

For “CCGGCTGGCACGCGGTCTTAATAGCTAAGATTACTATATCGACG”, which binding signal is on record?
Its binding signal is 0.784 log2 normalized fluorescence.

Which binding signal does the source give for “CCGGCTGACACGAGGTATTAATAGCTAAGATTACTATATCGACG” here?
The binding signal was 0.625 log2 normalized fluorescence.

Which binding signal does the source give for “CCGGCTGCCACGTGGAATTAATAGCTAAGATTACTATATCGACG” here?
Its binding signal is 0.873 log2 normalized fluorescence.

With “CCGGCAACCACGTGGTATTAATAGCTAAGATTACTATATCGACG” as the sequence, how does the binding signal read?
The binding signal was 0.742 log2 normalized fluorescence.

How did the binding signal turn out when “CCGGCTCCAACGTGGTATTAATAGCTAAGATTACTATATCGACG” was run?
The binding signal was 0.579 log2 normalized fluorescence.

With “CCGGCTGACGTACGGTATTAATAGCTAAGATTACTATATCGACG” as the sequence, how does the binding signal read?
The binding signal was 0.112 log2 normalized fluorescence.

How did the binding signal turn out when “CCGGCTGGCACGAGGTTTTAATAGCTAAGATTACTATATCGACG” was run?
The binding signal was 0.697 log2 normalized fluorescence.

Which binding signal does the source give for “CCGGCTGGGTCGTGGTATTAATAGCTAAGATTACTATATCGACG” here?
The binding signal was 0.0754 log2 normalized fluorescence.

For “CCGGCTGACACGTCTTATTAATAGCTAAGATTACTATATCGACG”, which binding signal is on record?
The binding signal was 0.308 log2 normalized fluorescence.

How did the binding signal turn out when “CCGGCTGAAGGGTGGTATTAATAGCTAAGATTACTATATCGACG” was run?
The binding signal was 0.18 log2 normalized fluorescence.

How did the binding signal turn out when “CCGGCTGAGGCTATGTATTAATAGCTAAGATTACTATATCGACG” was run?
Its binding signal is -0.0462 log2 normalized fluorescence.

How did the binding signal turn out when “CCGGCTAGCACGTGTTTTTAATAGCTAAGATTACTATATCGACG” was run?
Its binding signal is 0.813 log2 normalized fluorescence.

With “CCGGCTGGGGCGTGGTATTAATAGCTAAGATTACTATATCGACG” as the sequence, how does the binding signal read?
Its binding signal is 0.471 log2 normalized fluorescence.

For “CCGGCTTACACGTGGTTTTAATAGCTAAGATTACTATATCGACG”, which binding signal is on record?
The binding signal was 0.721 log2 normalized fluorescence.

For “CCGGCTGATAACAGGTATTAATAGCTAAGATTACTATATCGACG”, which binding signal is on record?
Its binding signal is -0.0157 log2 normalized fluorescence.

“CCGGCCGACACGTCGTATTAATAGCTAAGATTACTATATCGACG” was tested. Which binding signal did it give?
Its binding signal is 0.338 log2 normalized fluorescence.

With “CCGGCTGTCAAGTGGCATTAATAGCTAAGATTACTATATCGACG” as the sequence, how does the binding signal read?
The binding signal was 0.1 log2 normalized fluorescence.

For “CCGGCTGACACGTGCTCTTAATAGCTAAGATTACTATATCGACG”, which binding signal is on record?
Its binding signal is 0.813 log2 normalized fluorescence.

“CCGGCTGACACGTGGCCTTAATAGCTAAGATTACTATATCGACG” was tested. Which binding signal did it give?
The binding signal was 0.897 log2 normalized fluorescence.

Which binding signal does the source give for “CCGGCTCATACGTGGTATTAATAGCTAAGATTACTATATCGACG” here?
The binding signal was 0.558 log2 normalized fluorescence.

How did the binding signal turn out when “CCGGCAGTCACATGGTATTAATAGCTAAGATTACTATATCGACG” was run?
The binding signal was 0.995 log2 normalized fluorescence.

Which binding signal does the source give for “CCGGCTATCACGTGGGATTAATAGCTAAGATTACTATATCGACG” here?
The binding signal was 0.804 log2 normalized fluorescence.

“CCGGCTGATGGTCCGTATTAATAGCTAAGATTACTATATCGACG” was tested. Which binding signal did it give?
Its binding signal is 0.278 log2 normalized fluorescence.

With “CCGGCTGAGAGACGGTATTAATAGCTAAGATTACTATATCGACG” as the sequence, how does the binding signal read?
The binding signal was -0.00994 log2 normalized fluorescence.

How did the binding signal turn out when “CCGGCTGACACGTGGCATTAATAGCTAAGATTACTATATCGACG” was run?
The binding signal was 0.835 log2 normalized fluorescence.

Which binding signal does the source give for “CCGGCTGATGCGCAGTATTAATAGCTAAGATTACTATATCGACG” here?
The binding signal was 0.0262 log2 normalized fluorescence.

“CCGGCTGACACGTAGTGTTAATAGCTAAGATTACTATATCGACG” was tested. Which binding signal did it give?
Its binding signal is 0.396 log2 normalized fluorescence.

For “CCGGCTGACTCTTGGTATTAATAGCTAAGATTACTATATCGACG”, which binding signal is on record?
The binding signal was 0.16 log2 normalized fluorescence.

Which binding signal does the source give for “CCGGCTCACACGGGTTATTAATAGCTAAGATTACTATATCGACG” here?
The binding signal was 0.461 log2 normalized fluorescence.
